{
  "source": "PubChem BioAssay AID1465",
  "about": "(SRMLSC, 2008)",
  "note": "The campaign covered roughly 220,000 compounds. About 160 (0.073%) were called active. A selection follows. Entries with a potency or affinity are not part of this list. Values without a mark were called inactive.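 Rule for the calls: active = fold induction of absorbance versus untreated yeast above a set limit, then at least 30% activation at any dose in follow-up; inconclusive = repeats straddling the limit, or above it without dose testing; inactive = fold induction below the set limit.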",
  "data": [
    {"test": "enhancers of respiration in Yfh1-depleted yeast, dose response, Friedreich's ataxia, plus single-dose screen (AID 1465)", "settings": "S. cerevisiae Yfh1-off respiration, WST-1 reduction, 72 h; at 50 µM; hits give high values", "values": [
      {"smiles": "CC[n+]1c(/C=C2/C=C(C)CC(C)C2)sc2ccccc21", "note": "(stereo unspecified)", "fold induction": 0.96},
      {"smiles": "CC[n+]1c(/C=C2\\C=C(C)CC(C)C2)sc2ccccc21", "note": "(stereo unspecified)", "fold induction": 0.873},
      {"smiles": "CC[n+]1c(/C=C2\\C=C(C)CC(C)(C)C2)sc2ccccc21", "fold induction": 0.86},
      {"smiles": "CC[n+]1c(/C=C(\\C)SC)sc2ccccc21", "fold induction": 0.92},
      {"smiles": "COc1ccc(C(=O)COC(=O)c2ccc(N(C)C)cc2)cc1", "fold induction": 1.01},
      {"smiles": "Cc1[nH]nc(SCC(=O)NC2CCCC2)c1[N+](=O)[O-]", "fold induction": 1.05},
      {"smiles": "COCC(=O)N1CCCN(c2nc3c(C)cccc3cc2C#N)CC1", "fold induction": 0.96},
      {"smiles": "CCC(=O)N1COC[C@@H]1Cc1ccccc1", "fold induction": 1.04},
      {"smiles": "COC(=O)c1cc2c(ccn2-c2ccc(F)cc2)n1Cc1ccc(C#N)cc1", "fold induction": 1.03},
      {"smiles": "Cn1cccc1/C=C1\\SC(=S)N(NC(=O)c2ccccc2)C1=O", "fold induction": 1.81},
      {"smiles": "CCC(C(=O)O)N1C(=O)/C(=C/C(C)=C/c2ccccc2)SC1=S", "note": "(stereo unspecified)", "fold induction": 1.22},
      {"smiles": "Cn1cccc1/C=C1\\SC(=S)N(Nc2ccccc2)C1=O", "fold induction": 1.02},
      {"smiles": "O=C(O)C(Cc1ccccc1)N1C(=O)/C(=C/c2ccccc2)SC1=S", "note": "(stereo unspecified)", "fold induction": 0.93},
      {"smiles": "NC(=O)c1cccc2c(=O)oc3ccccc3c12", "fold induction": 0.99},
      {"smiles": "CN1CCN(C(=O)c2cc(C(C)(C)C)cc(C(C)(C)C)c2)CC1", "fold induction": 1.02},
      {"smiles": "Cn1nnnc1P(=O)(c1ccccc1)c1ccccc1", "fold induction": 1.15},
      {"smiles": "O=C(Nc1ccccc1-c1nc2ccccc2[nH]1)c1ccc(N2C(=O)CCC2=O)cc1", "fold induction": 1.11},
      {"smiles": "O=c1c(N2CCOCC2)c(N2CCOCC2)c1=O", "fold induction": 1.08},
      {"smiles": "CC1=C(N2CCOCC2)CCC1=O", "fold induction": 0.92},
      {"smiles": "Cc1nc2ccc(NC(=O)COc3ccccc3[N+](=O)[O-])cc2s1", "fold induction": 0.97},
      {"smiles": "CN(C(=O)COC(=O)c1ccc(Cl)cc1N)C1CCCCC1", "fold induction": 1.06},
      {"smiles": "CC(=O)c1cccc(NC(=O)N2CCCC2C(=O)Nc2c(C)cccc2C)c1", "note": "(stereo unspecified)", "fold induction": 1.07},
      {"smiles": "COc1ccc(C2=NN(c3nc4ccccc4s3)C(=O)/C2=C\\N(C)C)cc1", "fold induction": 1.14},
      {"smiles": "COc1ccc(C2=NN(c3nc(C)cc(C)n3)C(=O)C2)cc1", "fold induction": 1.09},
      {"smiles": "CC(=O)Oc1cccc(-c2nc3ccccc3c(=O)o2)c1", "fold induction": 0.89},
      {"smiles": "CCOC(=O)c1[nH]c2ccccc2c1NC(=O)C1CCCCC1", "fold induction": 1.05},
      {"smiles": "Cc1ccc2c3c(cccc13)-c1ccccc1C2=O", "fold induction": 0.91},
      {"smiles": "Cc1coc2c1C(=O)C(=O)c1c-2ccc2c1CCCC2(C)C", "fold induction": 1.54},
      {"smiles": "Cc1ccc(CN2C(=O)CCC2C(=O)NC(C)C)cc1", "note": "(stereo unspecified)", "fold induction": 1.04},
      {"smiles": "COc1ccc2c(c1)c(CCN1C(=O)c3ccccc3C1=O)cn2C(=O)c1ccco1", "fold induction": 1.01},
      {"smiles": "CCOc1cc(/C=N\\O)cc(Cl)c1OCC", "fold induction": 0.87},
      {"smiles": "CCOc1ccc2nc3ccc4[nH]onc4c3c2c1", "fold induction": 0.93},
      {"smiles": "CCCCNC1=CC(=O)C(=O)c2ccccc21", "fold induction": 2.68},
      {"smiles": "O=C1C=C(Nc2ccccc2)c2ccccc2C1=O", "fold induction": 1},
      {"smiles": "O=C(C1CCCO1)N1CCN(C(=S)Nc2ccccc2Cl)CC1", "note": "(stereo unspecified)", "fold induction": 0.94},
      {"smiles": "COCCCn1c(SCc2nnc(-c3ccc(OC)c(OC)c3)o2)nnc1-c1ccncc1", "fold induction": 1.13},
      {"smiles": "COC(=O)N/N=C/c1cc(OC)c(O)c([N+](=O)[O-])c1", "fold induction": 1.19},
      {"smiles": "COc1cc(/C=N/NC(=O)c2ccc(C)nc2)cc([N+](=O)[O-])c1O", "fold induction": 1.21},
      {"smiles": "COC(=O)C1CCN(C(=O)Cc2c(OC)ccc3cc(Br)ccc23)CC1", "fold induction": 0.95},
      {"smiles": "CCOC(=O)C1(Cc2cccc(OC)c2)CCN(CC=C(C)C)CC1", "fold induction": 1.02},
      {"smiles": "O=[N+]([O-])c1ccc(Sc2cccc3cccnc23)c2cccnc12", "fold induction": 1.02},
      {"smiles": "O=[N+]([O-])c1cccc(CSc2cccc[n+]2[O-])c1", "fold induction": 1.1},
      {"smiles": "CCN(C(=O)CSc1ncccc1C(=O)Oc1cccc([N+](=O)[O-])c1)c1cccc(C)c1", "fold induction": 0.93},
      {"smiles": "O=C(NCCNc1ccc([N+](=O)[O-])cc1)c1ccco1", "fold induction": 1.23},
      {"smiles": "CCN(CC)S(=O)(=O)c1ccc(N/N=C/c2cccnc2)nc1", "fold induction": 1.09},
      {"smiles": "c1cncc(CSc2ccc(-c3cccnc3)nn2)c1", "fold induction": 1.13},
      {"smiles": "Clc1ccc(CSc2ccc(-c3ccccn3)nn2)cc1", "fold induction": 0.99},
      {"smiles": "Cc1cc(C(=O)N/N=C/c2ccccc2Br)no1", "fold induction": 0.94},
      {"smiles": "COC(=O)c1nc(NC2=NCCCCC2)n[nH]1", "fold induction": 1.02},
      {"smiles": "COC(=O)c1cc(OC)c(OC)cc1NC(=O)c1cccc(OC)c1OC", "fold induction": 1.09},
      {"smiles": "O=C(C=C1CCN(c2ncc(C(F)(F)F)cc2Cl)CC1)NNC(=O)Nc1ccccc1", "fold induction": 0.89},
      {"smiles": "O=C1NN(c2ccc(F)cc2)C(=O)/C1=C\\c1cnn(-c2ccccc2)c1", "fold induction": 1.14},
      {"smiles": "COc1ccc(NC(=O)c2csc3c2CCCCC3)c(OC)c1", "fold induction": 1},
      {"smiles": "COc1ccc(CNC(=O)CCS(=O)(=O)Cc2ccc(C)cc2)c(OC)c1", "fold induction": 0.98},
      {"smiles": "CCOC(=O)c1cnn(-c2ccccc2)c1NC(=O)c1ccccc1C", "fold induction": 0.92},
      {"smiles": "COc1ccccc1NS(=O)(=O)c1cccc(C(=O)N/N=C/c2ccccc2OCC(=O)O)c1", "fold induction": 0.99},
      {"smiles": "CCN(CC)c1ccc(/C=N/NC(=O)c2cccc(S(=O)(=O)Nc3ccccc3OC)c2)cc1", "fold induction": 1.14},
      {"smiles": "O=C(NCc1n[nH]c(=S)n1-c1ccc(Cl)c(Cl)c1)c1cccs1", "fold induction": 0.98},
      {"smiles": "O=C(NNC1=C(C(=O)C(F)(F)F)CCC1)c1ccccc1Cl", "fold induction": 1.02},
      {"smiles": "O=C(NNC1=C(C(=O)C(F)(F)F)CCC1)c1ccc(Cl)cc1", "fold induction": 1.11},
      {"smiles": "O=C(NNC1=C(C(=O)C(F)(F)F)CCC1)c1ccncc1", "fold induction": 1.05},
      {"smiles": "O=C(NNC1=C(C(=O)C(F)(F)F)CCC1)c1ccccc1O", "fold induction": 0.82},
      {"smiles": "CN(C)c1ccc(NC(=O)C(=O)NCCOc2ccccc2)cc1", "fold induction": 0.95},
      {"smiles": "CC(C)=CC(=O)OCC(=O)Nc1cc(C)cc(C)c1", "fold induction": 0.86},
      {"smiles": "Cc1cc(C)nc(SCc2ccc(C(=O)N/N=C/c3ccccn3)cc2)n1", "fold induction": 1.01},
      {"smiles": "CCSc1nc(=O)n(-c2ccccc2)c(C)c1C(C)=O", "fold induction": 1.05},
      {"smiles": "CC(C)C(=O)Nc1cccc(NC(=O)c2cccc([N+](=O)[O-])c2)c1", "fold induction": 0.95},
      {"smiles": "Cc1cc(C)n(CC(=O)Nc2ccccc2)n1", "fold induction": 1.01},
      {"smiles": "COc1cc(CNC(C)C)c(Br)cc1OC1CCCC1", "fold induction": 1.02},
      {"smiles": "Cc1sc2nc(SC3CCOC3=O)n(Cc3ccccc3)c(=O)c2c1C", "note": "(stereo unspecified)", "fold induction": 0.94},
      {"smiles": "CC(C)OCCCNC(=O)CCC(=O)NNc1nc2ccccc2c2nc(-c3ccccc3)nn12", "fold induction": 0.97},
      {"smiles": "Cc1ccc(NC2=C(Cl)C(=O)c3ccccc3C2=O)cc1", "fold induction": 1.27},
      {"smiles": "O=C1C(Cl)=C(Nc2ccc(O)cc2)C(=O)c2ccccc21", "fold induction": 1.23},
      {"smiles": "Cc1sc2ncn(CC(=O)Nc3ccccc3F)c(=O)c2c1-c1ccccc1", "fold induction": 0.95},
      {"smiles": "O=C(NCC(c1ccco1)N1CCCCC1)c1ccc2c(c1)S(=O)(=O)c1ccccc1C2=O", "note": "(stereo unspecified)", "fold induction": 0.99},
      {"smiles": "CCCC(=O)c1cc2ccccc2oc1=O", "fold induction": 1.11},
      {"smiles": "Cc1cc(C)nc(SCC(=O)c2cc3ccccc3oc2=O)n1", "fold induction": 1.02},
      {"smiles": "CCCCCC(=O)NC(=S)NNC(=O)CC", "fold induction": 0.75},
      {"smiles": "CCCCC(=O)NC(=S)NNC(=O)CC#N", "fold induction": 0.83},
      {"smiles": "CCCNC(=O)C1(CC2CC(c3ccccc3)=NO2)CCN(C(=O)CCCCCBr)CC1", "note": "(stereo unspecified)", "fold induction": 1.03},
      {"smiles": "O=C(NC(c1ccccc1)c1cc(Cl)c2cccnc2c1O)c1cccnc1", "note": "(stereo unspecified)", "fold induction": 0.87},
      {"smiles": "CCCC(=O)NC(c1cccs1)c1cc(Cl)c2cccnc2c1O", "note": "(stereo unspecified)", "fold induction": 1.06},
      {"smiles": "CCC(=O)NC(c1ccccc1OC)c1ccc2cccnc2c1O", "note": "(stereo unspecified)", "fold induction": 0.67},
      {"smiles": "O=C(O)COc1ccccc1C(Nc1ccccn1)c1cc(Cl)c2cccnc2c1O", "note": "(stereo unspecified)", "fold induction": 1.19},
      {"smiles": "CCCC(=O)NC(c1ccccc1OC)c1ccc2cccnc2c1O", "note": "(stereo unspecified)", "fold induction": 1.03},
      {"smiles": "CCC(=O)NC(c1ccco1)c1cc(Cl)c2cccnc2c1O", "note": "(stereo unspecified)", "fold induction": 1.13},
      {"smiles": "O=C(NC(c1ccc(Cl)cc1)c1cc(Cl)c2cccnc2c1O)c1cccnc1", "note": "(stereo unspecified)", "fold induction": 1.09},
      {"smiles": "CCCCC(=O)NC(c1ccco1)c1cc(Cl)c2cccnc2c1O", "note": "(stereo unspecified)", "fold induction": 0.91},
      {"smiles": "O=C(Cn1c(COc2ccccc2)nc2ccccc21)Nc1cc(Cl)cc(Cl)c1", "fold induction": 0.92},
      {"smiles": "CO/N=C/c1ccc(N2CCN(C(=O)c3ccc(F)cc3)CC2)c([N+](=O)[O-])c1", "fold induction": 0.84},
      {"smiles": "CC(=O)Nc1ccc(CN2CCCC(C(=O)c3ccc(C(F)(F)F)cc3)C2)cc1", "note": "(stereo unspecified)", "fold induction": 0.88},
      {"smiles": "Cc1cc2ccccc2n2c(SCC(=O)NCC3CCCO3)nnc12", "note": "(stereo unspecified)", "fold induction": 0.94},
      {"smiles": "Cc1nc(SC(C)C(=O)Nc2cccc(C(F)(F)F)c2)c2c(C)c(C(=O)O)sc2n1", "note": "(stereo unspecified)", "fold induction": 1.09},
      {"smiles": "COCCNC(=O)c1cnn2c(C(F)F)cc(-c3ccccc3)nc12", "fold induction": 1.17},
      {"smiles": "COC(=O)c1ccc(N)cc1O", "fold induction": 1.05},
      {"smiles": "COC(=O)c1ccc(C(=O)OC)c(=O)[nH]1", "fold induction": 1.03},
      {"smiles": "COc1ccc(N2CCN(C(=O)c3ccc(C(C)(C)C)cc3)CC2)cc1", "fold induction": 0.96},
      {"smiles": "CC(=O)Nc1nc2cc3c(cc2s1)OCO3", "fold induction": 0.99},
      {"smiles": "COc1ccc(CCNC(=O)COC(=O)Cc2ccc(OC)cc2)cc1", "fold induction": 0.8},
      {"smiles": "CCOC(=O)c1c(C)oc2c1c(C=NCCO)c(O)c1ccccc12", "fold induction": 1.38},
      {"smiles": "CCOC(=O)c1c(C)oc2c1c(CN1CCN(C(=O)OCC)CC1)c(O)c1ccccc12", "fold induction": 1.19}
    ]}
  ]
}
